From PubChem BioAssay (Tox21)
Results filed as inconclusive are left out. Activity calls are given as the source filed them. Unless noted, calls come from the whole dose curve; as a rule, active = well fitted curve in the direction sought with a large enough effect in the repeat runs; inconclusive = weak or mixed curves; inactive = no such curve, though single readings can be large; an effect the other way counts as inactive or inconclusive.

What was measured:
[1] = qHTS assay to identify small molecule agonists of the hypoxia (HIF-1) signaling pathway - cell viability counter screen (AID 1224844; calls by dose curve; note: nearly all actives have a fitted effect of over 50% in size); details: HRE-bla ME-180 viability, CellTiter-Glo luminescence, 17 h; series mostly up to 76.8 µM
Outline: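 CellTiter-Glo luminescence read-out, 30 min RT, taken in the same wells as the beta-lactamase HRE reporter assay; HRE-bla ME-180 cells, 0.5% dialyzed FBS, 17 hr compound treatment at 37C, 5% CO2.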

[2] = A CellTox Green Cytotoxicity Assay to monitor cytotoxicity in HEK293 cells - 0 hour (AID 1224869); details: CellTox Green fluorescence; series mostly up to 76.8 µM; note: nearly all actives have a fitted effect of over 50% in size
Outline: (§1)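 Read-out: fluorescence of a cell-impermeant cyanine dye staining DNA of dead cells, proportional to cytotoxicity. HEK293, 600 cells/well with reagent, compound (23 nL DMSO) added after 5 h; reads at 0, 8, 16, 24, 32, 40 h.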

[3] = A CellTox Green Cytotoxicity Assay to monitor cytotoxicity in HepG2 cells - 16 hour (AID 1224876); details: CellTox Green fluorescence; series mostly up to 76.8 µM; note: nearly all actives have a fitted effect of over 45% in size; note: potency is the fitted concentration of half-maximal effect
Outline: (§2)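 HepG2, 600 cells/well premixed w/ CellTox Green; 5 h settle, 37 C/5% CO2; pintool cpd add (DMSO); 37 C, 40 h; fluorescence read at 0, 8, 16, 24, 32, 40 h.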

[4] = A CellTox Green Cytotoxicity Assay to monitor cytotoxicity in HepG2 cells - 24 hour (AID 1224878); details: CellTox Green fluorescence; series mostly up to 76.8 µM; note: nearly all actives have a fitted effect of over 45% in size; note: potency is the fitted concentration of half-maximal effect
Outline: as §2

[5] = A CellTox Green Cytotoxicity Assay to monitor cytotoxicity in HepG2 cells - 40 hour (AID 1224879); details: CellTox Green fluorescence; series mostly up to 76.8 µM; note: nearly all actives have a fitted effect of over 40% in size; note: potency is the fitted concentration of half-maximal effect
Outline: as §2

[6] = qHTS assay to identify small molecule agonists of H2AX - cell viability counter screen (AID 1224847; calls by dose curve; note: top concentration of the series differs between compounds; nearly all actives have a fitted effect of over 30% in size); details: CHO-K1 viability, CellTiter-Glo luminescence, 3 h; series mostly up to 154 µM
Outline: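 Quantitative HTS viability measurement: CHO-K1 wild-type cells in serum (10% FBS) medium, short 3 hr drug exposure at 37C with 0.76% DMSO, CellTiter-Glo luminescent detection.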

[7] = A CellTox Green Cytotoxicity Assay to monitor cytotoxicity in HEK293 cells - 40 hour (AID 1224871); details: CellTox Green fluorescence; series mostly up to 76.8 µM; note: nearly all actives have a fitted effect of over 45% in size; note: potency is the fitted concentration of half-maximal effect
Outline: as §1

[8] = qHTS RealTime-Glo MT Cell Viability Assay in HEK293 cells - 16 hour (AID 1224872); details: RealTime-Glo luminescence; series mostly up to 76.8 µM; note: nearly all actives have a fitted effect of over 50% in size; note: potency is the fitted concentration of half-maximal effect
Outline: (§3)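 Quantitative high-throughput screen of the Tox21 10K library in HEK293: cells and RealTime-Glo reagents plated together, compound added at 5 h, luminescence monitored through 40 h at 37 C.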

[9] = qHTS RealTime-Glo MT Cell Viability Assay in HepG2 cells - 8 hour (AID 1224873); details: RealTime-Glo luminescence; series mostly up to 76.8 µM; note: nearly all actives have a fitted effect of over 55% in size
Outline: (§4)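 HepG2 cells mixed with RealTime-Glo MT reagents (NanoLuc plus cell-permeant prosubstrate) were seeded at 600 cells/well, incubated 5 h at 37 C/5% CO2, then pinned with compounds in DMSO; nonlytic luminescence tracked viability during 40 h treatment.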

[10] = A CellTox Green Cytotoxicity Assay to monitor cytotoxicity in HEK293 cells - 24 hour (AID 1224875); details: CellTox Green fluorescence; series mostly up to 76.8 µM; note: nearly all actives have a fitted effect of over 45% in size
Outline: as §1

[11] = qHTS assay to identify small molecule agonists of H2AX (AID 1224845; active = well fitted activation curve with a large enough effect in the signal ratio in the repeat runs, not every such curve was filed as active; the % refers to the signal ratio); details: CHO-K1 phospho-H2AX Ser139 HTRF, 3 h; series mostly up to 154 µM
Outline: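 Wild-type CHO-K1 cells plated overnight, then exposed 3 hr at 37C to compounds at 15 concentrations (0.76% DMSO). Lysed, then HTRF anti-pH2AX(S139)-cryptate/anti-H2AX-d2 detection after 24 hr at room temperature; emissions 665 and 620 nm.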

[12] = qHTS assay to identify small molecule agonists of the hypoxia (HIF-1) signaling pathway (AID 1224846; active = well fitted activation curve with a large enough effect in the signal ratio in the repeat runs, not every such curve was filed as active; the % refers to the signal ratio); details: HRE-bla ME-180 cells, beta-lactamase ratio, 17 h; series mostly up to 76.8 µM
Outline: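 Beta-lactamase FRET read-out (CCF4-AM substrate) from ME-180 cells carrying an HRE-driven bla reporter, after 17 hrs compound exposure at 37C/5% CO2. Cells were seeded at 2,000 per well in 0.5% dialyzed FBS medium and preincubated 5 hrs.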

[13] = qHTS assay to identify small molecule agonists of the estrogen related receptor (ERR) signaling pathway from Tox21 library (AID 1224849; calls by dose curve; note: nearly all actives have a fitted effect of over 15% in size); details: ERR reporter cell line, ONE-Glo luciferase, 18 h; at 92.4 µM (top of the series) unless noted
Outline: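 Luminescence readout (ONE-Glo, 30 min RT) after 18 h compound exposure at 37 C of NTP-supplied ERR reporter cells; cells were plated 6 h before compound addition by pin tool.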

[14] = qHTS RealTime-Glo MT Cell Viability Assay in HepG2 cells - 24 hour (AID 1224867); details: RealTime-Glo luminescence; series mostly up to 76.8 µM; note: nearly all actives have a fitted effect of over 50% in size
Outline: (§5)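 Compound treatment began 5 h after plating HepG2 cells (600/well) with NanoLuc luciferase and prosubstrate. Plates stayed at 37 C for 40 h; luminescence was captured at six time points, 0 h through 40 h.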

[15] = qHTS RealTime-Glo MT Cell Viability Assay in HepG2 cells - 40 hour (AID 1224870); details: RealTime-Glo luminescence; series mostly up to 76.8 µM; note: nearly all actives have a fitted effect of over 50% in size
Outline: as §4

[16] = qHTS RealTime-Glo MT Cell Viability Assay in HEK293 cells - 40 hour (AID 1224874); details: RealTime-Glo luminescence; max response: stronger effect = lower value; note: nearly all actives have a fitted effect of over 50% in size; note: potency is the fitted concentration of half-maximal effect
Outline: (§6)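 Luminescence readout at each listed time point; HEK293, 600 cells/well, RealTime-Glo MT reagent added with cells; compounds pinned (23 nL in DMSO) after 5 h at 37 C; continuous culture at 37 C.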

[17] = qHTS RealTime-Glo MT Cell Viability Assay in HepG2 cells - 32 hour (AID 1224877); details: RealTime-Glo luminescence; series mostly up to 76.8 µM; note: nearly all actives have a fitted effect of over 55% in size
Outline: as §5

[18] = qHTS RealTime-Glo MT Cell Viability Assay in HEK293 cells - 0 hour (AID 1224880); details: RealTime-Glo luminescence; series mostly up to 76.8 µM
Outline: as §6

[19] = qHTS assay to identify small molecule antagonists of the estrogen related receptor (ERR) signaling pathway from Tox21 library (AID 1224848); details: ERR reporter cell line, luciferase antagonist mode, 18 h; series mostly up to 92.4 µM; note: nearly all actives have a fitted effect of over 50% in size
Outline: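 First, 2,000 ERR cells per well were plated and held 6 h at 37 C/5% CO2. Next, compounds in DMSO were pinned in and left 18 h at 37 C. Finally, ONE-Glo was added and luminescence read after 30 min at room temperature.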

[20] = qHTS RealTime-Glo MT Cell Viability Assay in HEK293 cells - 32 hour (AID 1224868); details: RealTime-Glo luminescence; series mostly up to 76.8 µM
Outline: as §3
% is set by controls: 0 for no effect and ±100 for the full control effect.

CCOC(=O)[C@H](CCc1ccccc1)N[C@H]1CCc2ccccc2N(CC(=O)O)C1=O
inactive: Potency [1] | Potency [2]
active: Potency [3] 26.8 µM | Potency [4] 26.8 µM | Potency [5] 26.8 µM

CN1CCN(C2=Nc3cc(Cl)ccc3Nc3ccccc32)CC1
inactive: Potency [1] | Potency [6] | Potency [2] | Potency [7] | Potency [8] | Potency [9] | Potency [10] | Potency [3]
active: Potency [4] 23.9 µM | Potency [5] 23.9 µM

Cc1cccc(Oc2ccccc2)c1
active: Potency [16] 47.8 µM | Potency [5] 47.8 µM
inactive: Potency [11] | outcome [12] | activity change, positive = activation [13] -65.1% | Potency [14] | Potency [2] | Potency [15] | Potency [7] | Potency [9] | Potency [10] | Potency [3] | Potency [17] | Potency [18]

CN1CCC(=C2c3ccccc3C=Cc3ccccc32)CC1
inactive: Potency [11] | activity change, positive = activation [13] 5.98% [at 42.5 µM] | Potency [2] | Potency [15] | Potency [8] | Potency [9] | Potency [10] | Potency [17] | Potency [18]
active: Potency [5] 26.8 µM

C=CC(C)(CCC=C(C)C)OC(=O)c1ccccc1 (configuration not stated)
inactive: Potency [1] | outcome [12] | Potency [14] | Potency [2] | Potency [15] | Potency [8] | Potency [9] | max response [16] -13.6% | Potency [3] | Potency [17] | Potency [4] | Potency [5] | Potency [18]

O=C(/C=C/c1ccc(O)c(O)c1)O[C@@H]1C[C@](O)(C(=O)O)C[C@@H](O)[C@H]1O
inactive: Potency [1] | Potency [6] | Potency [14] | Potency [2] | Potency [8] | Potency [9] | Potency [10] | Potency [3] | Potency [17] | Potency [4] | Potency [18]

OCC1CC2CC1C1CCC(CO)C21 (configuration not stated)
inactive: Potency [11] | Potency [6] | Potency [19] | activity change, positive = activation [13] -2.51% | Potency [14] | Potency [20] | Potency [2] | Potency [15] | Potency [8] | Potency [9] | max response [16] -17.3% | Potency [3] | Potency [17] | Potency [5] | Potency [18]

CCCCc1cc2ccccc2c(OCCN(C)C)n1
inactive: Potency [11] | outcome [12] | Potency [14] | Potency [2] | Potency [15] | Potency [9] | Potency [17] | Potency [18]
active: Potency [7] 21.3 µM

Cc1cc(C)c(S(=O)(=O)O)cc1N=Nc1cc(S(=O)(=O)O)c2ccccc2c1O
inactive: Potency [1] | outcome [12] | Potency [14] | Potency [2] | Potency [15] | Potency [7] | Potency [9] | Potency [10] | Potency [3] | Potency [17] | Potency [4] | Potency [5] | Potency [18]

CC(C)NCC(O)COc1ccc(CC(N)=O)cc1 (configuration not stated)
inactive: Potency [1] | Potency [14] | Potency [20] | Potency [2] | Potency [7] | Potency [8] | Potency [9] | max response [16] -1.4% | Potency [10] | Potency [3] | Potency [17] | Potency [5] | Potency [18]

CCN(CC)CCNC(C(=O)OCCC(C)C)c1ccccc1 (configuration not stated)
inactive: Potency [11] | outcome [12] | Potency [6] | Potency [19] | activity change, positive = activation [13] 0.0727% [at 42.5 µM] | Potency [14] | Potency [20] | Potency [2] | Potency [7] | Potency [8] | Potency [9] | max response [16] -10.1% | Potency [10] | Potency [3] | Potency [17] | Potency [4] | Potency [18]

CC(=O)c1ccc2c(c1)[C@H](NC(=O)c1ccc(F)cc1)[C@@H](O)C(C)(C)O2
inactive: Potency [11] | outcome [12] | Potency [6] | Potency [14] | Potency [20] | Potency [2] | Potency [15] | Potency [7] | Potency [8] | Potency [9] | Potency [10] | Potency [3] | Potency [17] | Potency [4] | Potency [5] | Potency [18]

CCCCOc1ccc(CC(=O)NO)cc1
inactive: outcome [12] | Potency [14] | Potency [2] | Potency [15] | Potency [9] | Potency [10] | Potency [3] | Potency [17] | Potency [4] | Potency [18]
active: Potency [8] 2.68 µM
